{"source": "the supplement of paper PMC10105736", "binders": {"B1": {"name": "Fkbp12 (protein)", "chain": "MGVQVVPIAPGDGSTYPKNGQKVTVHYTGTLDDGTKFDSSRDRNKPFKFTIGKGEVIRGWDEGVAQLSVGQRAKLICSPDYAYGSRGHPGVIPPNSTLTFDVELLKVE"}, "B2": {"name": "PI31 (protein)", "chain": "MESGSTAKTGDFFYGWDLLYKTVKADVSKKSDLLIALVHFLLTKHYNFRCVGVGDDKTLPEEEGSELLPDSWNDDDTKYSLRYVHDKMLYLLLGHITEGSLLINLLDINTKKVSNICVEPETLVPEVKGGITTIMPSASEIVERYRRELLDPVFTGNSREVTTQTTNSPRPIGSDPDPLRIGEPRRGGSFIPSAFEPRPFGFPDVGRGDLDPLGRGGHGNLFSFPSRPNMGPGPVPRFDPFNPLNPNRPGQGGINPDHMRPPDWNPDYYM"}, "B3": {"name": "z (protein)", "chain": "MSAQGEGGGAGGSGGGGAGSDGGGNAGQSSTGSGTVAVTNGGNSSAKNQLPLTPRFTAEEKEVLYTLFHLHEEVIDIKHRKKQRNKYSVRETWDKIVKDFNSHPHVSAMRNIKQIQKFWLNSRLRKQYPYRDGSSSNLSSGSAKISSVSVSVASAVPQQQQQQHHQQHDSVKVEPEYQISPDASEHNPQADTFDEIEMDANDVSEIDEDPMEQQQQQQQEAQAQAQAQAQAQAQVQSAAAEMQKMQQVNAVAAAAAANATMINTHQINVDQISAEKLTLNDLLHFKTARPREEIILIKHPEATATQIHTIPTQAQQHPMATITAGGYNQQIISEIKPQQITLAQYQAQQQQQAQAQAQAQAQAQAQAQAQAQAQAQAQQLAQQQLAAAQHQQLAAAVQVHHQQQQQQQAAVAVQQQQAAAAAAVKMQLTAATPTFTFSALPTVTAATTVPAAVPVPVATASSGSANSVAVNTSTASSVSINNTSLGGGGGNGATNSSATAADSFEERMNYFKIREAELRCKEQQLATEAKRIELNKAQDELKYMKEVHRLRVEELTMKIRILQKEEEQLRKCSTS"}, "B4": {"name": "tut (protein)", "chain": "MDFESKYCTSQVNGTITITTRKVLDENLKSLLDEGKGELFLSCIPRNHSCSPRWIVEVASELGEVYIMRYKIDFSGNSRGYAYLQYINVDLKESAMQYLPMRFRQLCMCLRVEPSTNNRELVLKNVESSLRPWQVYQEMLKIHPFTIVRVYEYQLDQFFYIFEYRNNDSAASAHQRVRNSIRKFGEHAHISWLTAENILSRASGSFCFQREVSQNRTRRVPPRQKGCFKF"}, "B5": {"name": "M6 (protein)", "chain": "MSKVKNLLAKMLQRFGKNSSQADSQRYDSLEEIAQNQANERMLRATQVGLEEHLVICLETEAGSFYWHSQ"}, "B6": {"name": "RpLP2 (protein)", "chain": "MRYVAAYLLAVLGGKDSPANSDLEKILSSVGVEVDAERLTKVIKELAGKSIDDLIKEGREKLSSMPVGGGGAVAAADAAPAAAAGGDKKEAKKEEKKEESESEDDDMGFALFE"}, "B7": {"name": "Cdk12 (protein)", "chain": "MHASSAAATALVEYSDVSSEDFSDQEAGDLDADAGKGAGNIKKPKPAPDNQFSKGRLDAKPDKEGYDNYRSRRAEDSSDPVAAGSRQTSSSEATNPREEPSQASNTSKDELWGREIYMSSDSIDTDELEAEMKRQKRKKQKKEKHKHKSKKKSKKRKKKRAKSYSSIDSMSDNDINALLDRRYTPPTAPSKSNERTVSAAPSSFTPHNLKESSSPATPPPVRRPNTNSNYYGESSLETANSALGSNLQVTVTNKQSISNRLRSPPPSSRSSGNGPRFGNSPRTPPPSHYSSSGGGGVGSGSVVRDSRSSRYVNSPHKEDVSAHHRSSHDHGYQGRYSGAGSSSHDTRKVKRLSPELDRYNHQPSTPPHKRRKFSDGREVGLGNFEHSRHHSGKYERYSRDRYSRRSSRSPSVQHSRSRQSPSGGLSSGSNAFRHGGSHKHKYGTTVSSTPSHTTRTSKRASGTGTSGDRYSRSPRTSSRYMESSPPSPVGASGSHHYHHRRSPRMRQRTRGDSRRRSPSSASSESSASRSRSPTSRDLKHKREEYIKKISETSLFAELVKDRHKRQKALKEIIERQEENSNSNSNGALTINDNSSSVDGNTPNAADGRSAPGSGTPAAASTTSNGLQALGSKPDLDLNNIPMPNKQNDSVVSNPASNADVPDSVAQLKQPLLVPPFSASKNNIKPKSLTSLPLPPGMNVLDLAGARSPSPGQKKESDEKNVTSSGSANKSVLNLPMPPVIPGSEELSGDDDVIDSPEDFDAPAVGTVHGHGGGPGTTRQRPVILNRRDSRNNVRDWGERCVDVFEMIAQIGEGTYGQVYKARDHHTNDMVALKKVRLEHEKEGFPITAVREIKILRQLNHRNIVNLHEIVTDKQDAVEFRKDKGSFYLVFEYMDHDLMGLLESGMVDFNEENNASIMKQLLDGLNYCHKKNFLHRDIKCSNILMNNRGKVKLADFGLARLYNADDRERPYTNKVITLWYRPPELLLGEERYGPSIDVWSCGCILGELFVKRPLFQANAEMAQLETISKICGSPVPAVWPNVIKLPLFHTLKQKKTHRRRLREDFEFMPAPALDLLDKMLDLDPDKRITAEDALRSPWLRKINPDEMPTPQLPTWQDCHELWSKKRRRQMREQQESLPPTVIASTKYQQHGATMVGDA"}}, "experiment_in_all_cases": "MAPPIT interaction score (arbitrary units); higher = stronger binary interaction signal, active = hit call of the paper", "key": {"CG14282": {"target": "CG14282", "details": "MAPPIT configuration: N-C; pair source set: RRS"}, "CG14074": {"target": "CG14074", "details": "MAPPIT configuration: N-N"}, "GstO3": {"target": "GstO3", "details": "MAPPIT configuration: N-N; pair source set: DPIM"}, "Su(var)2-10": {"target": "Su(var)2-10", "details": "MAPPIT configuration: N-C; pair source set: screen_3"}, "TrxT": {"target": "TrxT", "details": "MAPPIT configuration: N-N; pair source set: screen_2"}, "CG14190": {"target": "CG14190", "details": "pair source set: RRS"}, "CG42512": {"target": "CG42512", "details": "pair source set: RRS"}, "CG1416": {"target": "CG1416", "details": "MAPPIT configuration: N-N; pair source set: DPIM"}, "CG13965": {"target": "CG13965", "details": "MAPPIT configuration: N-C; pair source set: screen_4"}, "CG14464": {"target": "CG14464", "details": "MAPPIT configuration: N-N; pair source set: RRS"}}, "note": "A number with no mark means an inactive call.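 How the source made its calls: active = MAPPIT score above the 99th percentile of random reference set scores in the same batch; inactive = at or below it.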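 Further: HEK293T cells with Epo stimulation, STAT-responsive firefly luciferase reporter, fold induction versus unstimulated cells divided by the larger fold induction of two negative controls lacking either bait or prey.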", "data": [{"binder": "B1", "values": [{"measurement": "MAPPIT interaction score", "setting": "CG14282", "result": -0.281}]}, {"binder": "B2", "values": [{"measurement": "MAPPIT interaction score", "setting": "CG14074; pair source set: screen_1", "result": -0.274}, {"measurement": "MAPPIT interaction score", "setting": "GstO3", "result": 0.447}]}, {"binder": "B3", "values": [{"measurement": "MAPPIT interaction score", "setting": "CG14074; pair source set: screen_2", "result": -0.404}, {"measurement": "MAPPIT interaction score", "setting": "Su(var)2-10", "result": 1.09}, {"measurement": "MAPPIT interaction score", "setting": "TrxT", "result": -0.122}]}, {"binder": "B4", "values": [{"measurement": "MAPPIT interaction score", "setting": "CG14190; MAPPIT configuration: N-C", "result": 0.351}, {"measurement": "MAPPIT interaction score", "setting": "CG14190; MAPPIT configuration: N-N", "result": -0.511}, {"measurement": "MAPPIT interaction score", "setting": "CG42512; MAPPIT configuration: N-C", "result": -0.391}, {"measurement": "MAPPIT interaction score", "setting": "CG42512; MAPPIT configuration: N-N", "result": 0.0427}]}, {"binder": "B5", "values": [{"measurement": "MAPPIT interaction score", "setting": "CG1416", "result": -0.155}]}, {"binder": "B6", "values": [{"measurement": "MAPPIT interaction score", "setting": "CG13965", "result": 2.1}]}, {"binder": "B7", "values": [{"measurement": "MAPPIT interaction score", "setting": "CG14464", "result": 0.381}]}]}
